From PubChem BioAssay (NCATS)
Several values for one entry are separate records, joined by “and”; a condition that tells them apart may be missing. Identical values can stand only once. Records with an inconclusive call do not appear. A structure can be active in one record and inactive in another. Activity calls are given as the source filed them. Unless noted, the call rests on the fitted dose curve; in most records, active means well fitted curve in the direction sought with a large enough effect; inconclusive means small, poorly fitted or top-dose-only effect, or another doubt; inactive means no such curve, though single readings can be large; an effect the other way counts as inactive or inconclusive. Non-standard residues stand in square brackets, D forms with d. Residues, ends and D or L forms follow the SMILES beside them.

What was measured:
[1] = target: Cytochrome P450 1A2 (Homo sapiens) (UniProt P05177); assay: p450-cyp1a2 (AID 410; calls by dose curve; further: potency means the concentration at half of the fitted maximal effect;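 on activity change, negative = inhibition: -100% = full effect of reference inhibitor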)
Chain of Cytochrome P450 1A2 (Homo sapiens) (P05177 whole entry, looked up): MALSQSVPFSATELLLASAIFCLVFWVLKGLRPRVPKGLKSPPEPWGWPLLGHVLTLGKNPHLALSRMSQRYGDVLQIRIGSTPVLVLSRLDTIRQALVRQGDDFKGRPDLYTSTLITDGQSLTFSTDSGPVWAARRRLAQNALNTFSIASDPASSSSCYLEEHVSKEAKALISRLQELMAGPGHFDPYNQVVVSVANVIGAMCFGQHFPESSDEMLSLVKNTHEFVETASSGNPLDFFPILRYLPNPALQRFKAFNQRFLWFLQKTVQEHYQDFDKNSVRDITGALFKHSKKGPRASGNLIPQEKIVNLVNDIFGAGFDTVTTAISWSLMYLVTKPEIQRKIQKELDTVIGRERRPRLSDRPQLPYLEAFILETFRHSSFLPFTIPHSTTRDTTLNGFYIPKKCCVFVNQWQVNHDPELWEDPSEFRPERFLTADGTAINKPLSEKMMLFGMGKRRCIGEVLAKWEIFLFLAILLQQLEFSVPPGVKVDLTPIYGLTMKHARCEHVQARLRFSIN
How it was run: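 Read-out is luminescence from luciferin produced by CYP1A2 demethylation of Luciferin-ME (100uM, at Km). Detection reagent stopped the 60 min NADPH-dependent reaction; signals were normalized to 57 uM furafylline.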

[2] = target: Glucocorticoid receptor (Homo sapiens) (UniProt P04150); assay: GR-GFP Redistribution (AID 450;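 active means compounds whose dose series gives a full or clear partial fitted curve of increased nuclear translocation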; further: potency means the concentration at half of the fitted maximal effect); settings: U2OS GR-GFP nuclear translocation, laser cytometry, 2 h
Chain of Glucocorticoid receptor (Homo sapiens) (P04150 whole entry, looked up, the tested form may be a part): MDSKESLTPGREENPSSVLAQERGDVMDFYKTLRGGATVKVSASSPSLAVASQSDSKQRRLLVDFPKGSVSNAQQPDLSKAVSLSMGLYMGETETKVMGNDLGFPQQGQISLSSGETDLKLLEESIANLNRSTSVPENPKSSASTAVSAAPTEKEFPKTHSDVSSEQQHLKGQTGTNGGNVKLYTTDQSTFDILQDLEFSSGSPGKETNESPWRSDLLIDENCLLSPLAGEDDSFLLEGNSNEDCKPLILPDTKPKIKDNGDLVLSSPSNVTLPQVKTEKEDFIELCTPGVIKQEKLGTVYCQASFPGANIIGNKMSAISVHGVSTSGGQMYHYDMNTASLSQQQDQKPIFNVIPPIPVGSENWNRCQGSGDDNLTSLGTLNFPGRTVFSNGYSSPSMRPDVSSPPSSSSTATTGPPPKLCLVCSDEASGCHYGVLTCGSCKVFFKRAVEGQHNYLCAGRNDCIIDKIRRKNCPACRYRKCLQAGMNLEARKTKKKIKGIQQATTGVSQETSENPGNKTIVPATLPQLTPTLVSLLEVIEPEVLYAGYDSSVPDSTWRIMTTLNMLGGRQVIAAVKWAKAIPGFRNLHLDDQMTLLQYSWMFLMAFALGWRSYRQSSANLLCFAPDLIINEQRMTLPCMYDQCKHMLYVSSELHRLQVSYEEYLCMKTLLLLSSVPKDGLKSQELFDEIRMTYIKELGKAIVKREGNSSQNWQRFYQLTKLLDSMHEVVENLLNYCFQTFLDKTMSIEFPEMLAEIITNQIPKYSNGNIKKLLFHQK

[3] = target: Glucocorticoid receptor (Homo sapiens) (UniProt P04150); assay: GR-EFC Redistribution (AID 451; calls by dose curve; further: potency means the concentration at half of the fitted maximal effect); settings: CHO-K1 GR-EFC translocation, beta-gal luminescence, 2 h
How it was run: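 CHO-K1 cells stably expressing nuclear-localized β-gal enzyme acceptor and GR fused C-terminally to the enzyme donor fragment; ligand-driven nuclear translocation restores β-gal by complementation. Compounds titrated up to 46 uM final, 2 h at 37 °C; luminescence read.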

[4] = target: Mitogen-activated protein kinase 10 (Mus musculus) (UniProt Q61831); assay: JNK3 AlphaScreen Assay (AID 530; active means well fitted curve in either direction with a large enough effect, not every such curve was filed as active;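 further: kinase came from lysate of stimulated human HepG2 cells; signal reports phosphorylation of biotinylated GST-cJun 1-79 at Ser73 with 10 µM ATP; on the % scale 0 is the no-effect control and ±100 the full control effect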)
How it was run: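 Biotinylated GST-cJun(1-79) served as substrate for JNK3 in HepG2 lysates stimulated with IL-1beta and TNF-alpha. ATP was 10 uM final, pH 7.6. Ser73 phosphorylation was quantified by AlphaScreen (680 nm excitation).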

[5] = target: 3',5'-cyclic-AMP phosphodiesterase 4B (Homo sapiens) (UniProt Q07343); assay: qHTS Assay for Inhibitors of PDE-IV (AID 607; active means well fitted activation curve with a large enough effect in the main read-out, with a control signal flat, not every such curve was filed as active; further: % of control where 0% means no effect)
Chain of 3',5'-cyclic-AMP phosphodiesterase 4B (Homo sapiens) (Q07343 whole entry, looked up): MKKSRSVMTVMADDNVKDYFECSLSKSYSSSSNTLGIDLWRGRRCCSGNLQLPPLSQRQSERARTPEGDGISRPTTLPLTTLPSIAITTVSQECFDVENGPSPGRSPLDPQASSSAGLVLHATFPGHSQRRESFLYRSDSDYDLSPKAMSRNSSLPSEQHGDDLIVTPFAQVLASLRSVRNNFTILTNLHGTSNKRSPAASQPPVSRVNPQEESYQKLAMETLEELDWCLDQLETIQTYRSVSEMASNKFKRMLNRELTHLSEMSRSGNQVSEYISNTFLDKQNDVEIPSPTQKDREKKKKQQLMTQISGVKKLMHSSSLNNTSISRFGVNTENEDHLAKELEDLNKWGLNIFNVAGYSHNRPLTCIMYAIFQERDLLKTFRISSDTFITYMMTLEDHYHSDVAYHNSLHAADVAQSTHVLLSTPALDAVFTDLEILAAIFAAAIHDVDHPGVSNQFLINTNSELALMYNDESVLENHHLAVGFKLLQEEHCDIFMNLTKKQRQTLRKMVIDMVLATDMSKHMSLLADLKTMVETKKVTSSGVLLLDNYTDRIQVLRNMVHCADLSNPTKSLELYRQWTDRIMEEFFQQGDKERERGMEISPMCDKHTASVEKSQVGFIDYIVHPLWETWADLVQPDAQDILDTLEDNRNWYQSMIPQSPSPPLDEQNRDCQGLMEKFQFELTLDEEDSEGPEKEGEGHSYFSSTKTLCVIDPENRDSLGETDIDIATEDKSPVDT
How it was run: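 The readout is membrane depolarisation from a cAMP-sensing CNG channel, detected with a potential dye at ex 535/em 590. Cells were HEK293-derived (endogenous PDE-IV) at 1000 cells/well, titrated up to 22.9 uM final.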

[6] = target: Ubiquitin carboxyl-terminal hydrolase 1 (Homo sapiens) (UniProt O94782); assay: Inhibitors of USP1/UAF1: Pilot qHTS (AID 504865); further: nearly all actives have a fitted effect of over 35% in size; further: potency means the concentration at half of the fitted maximal effect
Chain of Ubiquitin carboxyl-terminal hydrolase 1 (Homo sapiens) (O94782 whole entry, looked up): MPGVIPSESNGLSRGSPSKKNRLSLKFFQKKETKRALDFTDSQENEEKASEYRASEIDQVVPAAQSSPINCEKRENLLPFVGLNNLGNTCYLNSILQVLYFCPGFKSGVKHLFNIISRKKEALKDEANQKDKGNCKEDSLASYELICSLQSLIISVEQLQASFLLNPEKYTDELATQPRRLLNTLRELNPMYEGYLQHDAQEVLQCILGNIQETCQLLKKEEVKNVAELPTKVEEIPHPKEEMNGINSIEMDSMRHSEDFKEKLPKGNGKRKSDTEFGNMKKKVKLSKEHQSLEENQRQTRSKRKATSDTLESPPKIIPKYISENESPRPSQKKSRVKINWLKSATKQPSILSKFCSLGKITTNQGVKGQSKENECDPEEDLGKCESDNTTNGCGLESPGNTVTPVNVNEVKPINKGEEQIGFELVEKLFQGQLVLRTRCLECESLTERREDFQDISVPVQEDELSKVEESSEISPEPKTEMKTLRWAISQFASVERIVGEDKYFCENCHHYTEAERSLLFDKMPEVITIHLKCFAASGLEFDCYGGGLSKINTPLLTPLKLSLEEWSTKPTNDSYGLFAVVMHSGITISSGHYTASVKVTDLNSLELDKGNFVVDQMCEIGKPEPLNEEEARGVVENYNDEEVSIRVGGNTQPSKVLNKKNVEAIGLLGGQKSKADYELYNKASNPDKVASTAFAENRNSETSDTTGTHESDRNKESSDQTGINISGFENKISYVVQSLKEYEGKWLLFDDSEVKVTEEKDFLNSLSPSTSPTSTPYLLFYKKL
How it was run: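 1nM USP1/UAF1 + cpd, 15 min RT; start w/ Ub-Rho 150nM final; kinetic FL 480/540 nm, 6 reads q60 s. Buffer 50mM HEPES pH 7.8, 0.5mM EDTA, 1mM TCEP, 0.01% Tween-20, 0.1 mg/ml BSA.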

[7] = target: DNA dC->dU-editing enzyme APOBEC-3G (Homo sapiens) (UniProt Q9HC16); assay: qHTS for inhibitors of Vif-A3G interactions: Validation (AID 588379); further: potency means the concentration at half of the fitted maximal effect; on activity change, negative = inhibition: 0% is about no effect
Chain of DNA dC->dU-editing enzyme APOBEC-3G (Homo sapiens) (Q9HC16 whole entry, looked up): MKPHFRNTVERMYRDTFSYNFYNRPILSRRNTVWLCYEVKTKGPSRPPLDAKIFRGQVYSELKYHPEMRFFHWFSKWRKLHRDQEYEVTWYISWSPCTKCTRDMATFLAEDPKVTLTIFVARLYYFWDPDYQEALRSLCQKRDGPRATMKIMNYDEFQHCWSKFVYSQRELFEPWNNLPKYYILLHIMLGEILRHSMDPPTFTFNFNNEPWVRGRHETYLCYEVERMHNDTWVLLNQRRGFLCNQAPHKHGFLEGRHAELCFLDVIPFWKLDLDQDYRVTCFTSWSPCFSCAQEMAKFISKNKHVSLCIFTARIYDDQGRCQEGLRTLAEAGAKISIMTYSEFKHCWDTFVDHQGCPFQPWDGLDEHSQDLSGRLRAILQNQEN
How it was run: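 Yellow fluorescence (Ex 488, Em 500-530) of Vif-coexpressing HeLa A3G-eYFP cells, scanned by Acumen cytometer, reports blocked A3G degradation. Cells plated at 700/well overnight at 37 deg C before compound addition, then a further overnight compound incubation at 37 deg C.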

[8] = test system: Zika virus NS2B-NS3 protease; assay: Primary screen GU AMC qHTS for Zika virus inhibitors (AID 1347154);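 further: 0% = no-inhibitor control and -100% = no-enzyme control; nearly all actives have a fitted effect of over 70% in size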
How it was run: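 Unlinked Zika NS2B hydrophilic domain/NS3 protease domain noncovalent complex (25 nM final) in 10 mM Tris-HCl pH 8.0, 0.01% Tween 20, with AMC peptide substrate. Fluorescence (ex 340, em 450 nm) change over 15 min, room temperature; percent inhibition fitted to 4-parameter Hill equation.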

[9] = Primary qHTS for small molecule stabilizers of the endoplasmic reticulum resident proteome: Secreted ER Calcium Modulated Protein (SERCaMP) assay (AID 1508630); further: on the % scale 0 is the no-effect control and ±100 the full control effect
How it was run: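 The SH-SY5Y reporter protocol was run at 3 concentrations up to 38.3 uM (primary) or 11 concentrations (follow-up): 16 h compound, 100 nM thapsigargin for 4 h, then extracellular luciferase luminescence.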

[10] = target: Cytochrome P450 3A4 (Homo sapiens) (UniProt P08684); assay: qHTS Assay for Activators of Cytochrome P450 3A4 (AID 885); further: nearly all actives have a fitted effect of over 65% in size
Chain of Cytochrome P450 3A4 (Homo sapiens) (P08684 whole entry, looked up): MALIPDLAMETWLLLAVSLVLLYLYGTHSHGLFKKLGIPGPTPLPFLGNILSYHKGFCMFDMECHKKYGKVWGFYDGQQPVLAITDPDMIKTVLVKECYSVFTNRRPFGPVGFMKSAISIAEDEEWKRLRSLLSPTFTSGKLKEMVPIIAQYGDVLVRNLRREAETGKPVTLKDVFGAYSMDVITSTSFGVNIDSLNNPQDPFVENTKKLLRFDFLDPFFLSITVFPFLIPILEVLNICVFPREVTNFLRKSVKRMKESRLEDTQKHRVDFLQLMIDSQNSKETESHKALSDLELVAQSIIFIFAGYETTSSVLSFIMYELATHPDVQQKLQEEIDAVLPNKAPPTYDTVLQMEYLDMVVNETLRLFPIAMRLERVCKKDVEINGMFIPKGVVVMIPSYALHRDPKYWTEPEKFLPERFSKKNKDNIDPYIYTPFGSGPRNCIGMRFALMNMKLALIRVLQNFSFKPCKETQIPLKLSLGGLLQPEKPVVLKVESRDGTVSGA
How it was run: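 Activators are scored by enhanced luminescence from CYP3A4 conversion of luciferin-PPXE (25uM, equal to KM) to luciferin, after 60 min at RT with an NADPH-regenerating system.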

[11] = target: Cytochrome P450 2C9 (Homo sapiens) (UniProt P11712); assay: qHTS Assay for Inhibitors and Substrates of Cytochrome P450 2C9 (AID 883); further: nearly all actives have a fitted effect of over 60% in size; further: potency means the concentration at half of the fitted maximal effect
Chain of Cytochrome P450 2C9 (Homo sapiens) (P11712 whole entry, looked up): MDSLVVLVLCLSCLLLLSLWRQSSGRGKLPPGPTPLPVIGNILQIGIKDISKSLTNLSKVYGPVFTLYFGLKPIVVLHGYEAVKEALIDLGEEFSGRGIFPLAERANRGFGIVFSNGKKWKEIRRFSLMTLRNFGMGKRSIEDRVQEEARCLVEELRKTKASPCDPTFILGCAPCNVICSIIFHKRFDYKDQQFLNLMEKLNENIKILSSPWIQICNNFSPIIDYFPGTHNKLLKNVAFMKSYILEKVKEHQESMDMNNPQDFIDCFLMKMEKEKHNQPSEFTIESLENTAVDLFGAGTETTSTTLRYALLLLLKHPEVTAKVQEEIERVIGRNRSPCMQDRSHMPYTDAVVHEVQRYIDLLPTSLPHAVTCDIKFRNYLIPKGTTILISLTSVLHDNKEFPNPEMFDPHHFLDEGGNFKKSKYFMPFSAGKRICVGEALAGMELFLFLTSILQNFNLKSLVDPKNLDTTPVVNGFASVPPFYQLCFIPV
How it was run: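 A luminogenic readout tracked human CYP2C9 (10nM) converting deoxyluciferin (100uM, at KM) in 25mM KPO4 during 60 min at 37C with regenerated NADPH. Values normalized to 57uM sulphaphenazole as complete inhibition.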

[12] = target: Cytochrome P450 2C19 (Homo sapiens) (UniProt P33261); assay: qHTS Assay for Inhibitors and Substrates of Cytochrome P450 2C19 (AID 899); further: potency means the concentration at half of the fitted maximal effect; nearly all actives have a fitted effect of over 60% in size
How it was run: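 NADPH-dependent conversion of Luciferin-H EGE (10uM, at KM) by 5nM enzyme in 50mM KPO4, 60 min at 37C following 10 min compound preincubation. Stopped with luciferin detection buffer; luminescence read after 20 min.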

[13] = AP1 Signaling Pathway (AID 357; active means well fitted curve in either direction with a large enough effect, not every such curve was filed as active;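 further: ME-180 reporter cells stimulated with EGF at its EC50 level; on the % scale 0 is the no-effect control and ±100 the full control effect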); settings: ME-180 AP-1-bla reporter, EGF-induced, beta-lactamase ratio, 5 h; at 38 µM (top of the series)
How it was run: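 Read-out was the 460nm/530nm emission ratio (excitation 405nm) after CCF4 loading for 2.5 hours at room temperature. Cells carried an AP-1-driven beta-lactamase reporter, were stimulated with EC50 EGF plus compound for 5 hours, and AC50 values came from titrations.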

[14] = NFAT Signaling Pathway (AID 444; active means well fitted curve in either direction with a large enough effect, not every such curve was filed as active;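 further: carbachol stimulus at about its EC50 of 1 µM final; on the % scale 0 is the no-effect control and ±100 the full control effect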); settings: Jurkat NFAT-bla M1, carbachol, beta-lactamase ratio, 5 h; at 38 µM (top of the series)
How it was run: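 Jurkat cells carrying an NFAT-driven β-lactamase reporter and co-transfected muscarinic M1 receptor were treated with compound plus carbachol (1 uM final, an EC50 level) for 5 h at 37 °C. CCF4 loading followed for 1 h at RT; 460/530 nm ratio gave %activity.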

[15] = Stat Signaling Pathway (AID 446; active means well fitted curve in either direction with a large enough effect, not every such curve was filed as active); settings: ME-180 (cervical carcinoma) SIE beta-lactamase reporter, IL-6 stimulated, 5 h; at 38 µM (top of the series)
How it was run: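 Emission at 460 and 530 nm (excitation 405 nm) reports SIE-controlled beta-lactamase in ME-180 cells. Cells received compound with 40 pM IL-6 for 5 hrs at 37 C; data scaled between 300 pM IL-6 and 125 nM JAK-inhibitor controls.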

[16] = target: Cytochrome P450 2D6 (Homo sapiens) (UniProt P10635); assay: qHTS Assay for Inhibitors and Substrates of Cytochrome P450 2D6 (AID 891); further: potency means the concentration at half of the fitted maximal effect; nearly all actives have a fitted effect of over 60% in size
Chain of Cytochrome P450 2D6 (Homo sapiens) (P10635 whole entry, looked up): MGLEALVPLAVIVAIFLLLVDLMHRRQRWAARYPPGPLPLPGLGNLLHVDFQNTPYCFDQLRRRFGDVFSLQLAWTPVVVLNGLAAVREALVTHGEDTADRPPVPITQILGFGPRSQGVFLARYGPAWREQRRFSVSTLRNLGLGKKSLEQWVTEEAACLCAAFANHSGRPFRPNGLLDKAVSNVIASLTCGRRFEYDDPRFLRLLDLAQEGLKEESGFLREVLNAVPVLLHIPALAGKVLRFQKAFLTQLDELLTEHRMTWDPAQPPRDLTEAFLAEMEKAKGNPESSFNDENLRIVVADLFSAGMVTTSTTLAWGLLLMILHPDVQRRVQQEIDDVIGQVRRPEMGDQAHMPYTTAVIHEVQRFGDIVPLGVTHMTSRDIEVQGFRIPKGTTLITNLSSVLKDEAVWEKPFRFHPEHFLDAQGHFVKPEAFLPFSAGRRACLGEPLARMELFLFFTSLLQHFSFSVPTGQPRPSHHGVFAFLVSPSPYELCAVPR
How it was run: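 Luminescent read-out of luciferin formed by 5 nM human CYP2D6 demethylating 30 uM Luciferin-ME EGE (Km level) over 60 min at room temperature after NADPH regeneration addition. Data normalized to full inhibition by 1.43 uM quinidine.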

[17] = target: Guanine nucleotide-binding protein G(i) subunit alpha-1 (Homo sapiens) (UniProt P63096); assay: qHTS Assay for Inhibitors of RGS12 GoLoco Motif Activity (Green Fluorophore) (AID 879);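 further: 0% = labeled peptide with Gαi1 and full inhibition = labeled peptide alone without protein; negative values mean loss of peptide binding seen as reduced polarization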
How it was run: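 A drop in FITC polarization marked displacement of the FITC-tagged RGS12 GoLoco peptide (10 nM) from Gαi1 (50 nM). Compounds were incubated 10 min at room temperature in Tris pH 7.5 buffer containing 150 mM NaCl, 0.1 mM GDP and 0.05% NP40; unlabeled peptide titration served as control.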

[18] = target: alpha-glucosidase (Oryza sativa, rice) (UniProt Q653V4); assay: Counterscreen for Glucocerebrosidase Inhibitors: qHTS Assay for Rice alpha-Glucosidase at pH 5.0 (AID 997);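 further: 0% = full activity with enzyme and -100% = basal without enzyme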
How it was run: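 Endpoint fluorogenic assay at pH 5.0: compounds (0.7 nM to 77 uM) titrated against 4 nM rice enzyme and 400 uM 4-MU-alpha-glucoside for 20 min at room temperature; NaOH/glycine stop, read ex 365/em 440 nm, Hill-fitted AC50.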

[19] = target: Cytochrome P450 3A4 (Homo sapiens) (UniProt P08684); assay: qHTS Assay for Inhibitors and Substrates of Cytochrome P450 3A4 (AID 884); further: on the % scale 0 is the no-effect control and ±100 the full control effect; nearly all actives have a fitted effect of over 50% in size
How it was run: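 Luminescent readout of luciferin produced by CYP3A4 (20 nM) dealkylation of Luciferin-PPXE, 25 uM (its KM). NADPH-driven reaction ran 60 min at RT after 10 min compound preincubation; data scaled to 57 uM ketoconazole as 100% inhibition.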

CSCC[C@H](C=O)NC(=O)[C@H](CC(C)C)NC(=O)[C@H](CC(C)C)NC(C)=O (Ac-Leu-Leu-[dM]-aldehyde)
inactive: Potency [1] | Potency [2] > 46 µM | Potency [3] > 46 µM | Potency [4] | Potency [5] | Potency [6] | Potency [7] | Potency [8] | Potency [9]

Nc1nc(NCCc2ccc(O)cc2)nc2nc(-c3ccco3)nn12
inactive: Potency [2] > 46 µM | Potency [3] > 46 µM | Potency [10] | Potency [6] | Potency [8] | Potency [9]
active: Potency [1] 31.6 µM

COc1ccccc1N1CCN(C[C@@H](C(=O)NC(C)(C)C)c2ccccc2)CC1
inactive: Potency [2] > 46 µM | Potency [3] > 46 µM | Potency [6] | Potency [7] | Potency [8] | Potency [9]
active: Potency [1] 0.631 µM

OC[C@@H](O)COc1cccc2ccccc12
active: Potency [1] 0.631 µM
inactive: Potency [2] > 46 µM | Potency [3] > 46 µM | Potency [4] | Potency [6] | Potency [7] | Potency [8] | Potency [9]

CCCCN1CCC(CCC(=O)c2cc(Cl)c(N)cc2OC)CC1
inactive: Potency [1] | Potency [2] > 46 µM | Potency [3] > 46 µM | Potency [4] | Potency [5] | Potency [11] | Potency [6] | Potency [7] | Potency [8] | Potency [9]

CCn1c(=O)[nH]c2ccccc21
active: Potency [1] 31.6 µM
inactive: Potency [2] > 46 µM | Potency [3] > 46 µM | Potency [4] | Potency [5] | Potency [6] | Potency [7] | Potency [8] | Potency [9]

O=C(Cc1ccccc1)Nc1nc2ccc(Cl)cc2c2nc(-c3ccco3)nn12
active: Potency [1] 0.2 µM | Potency [11] 3.16 µM | Potency [12] 1.58 µM | Potency [7] 21.1 µM
inactive: Potency [2] > 46 µM | Potency [3] > 46 µM | Potency [4] | Potency [5] | Potency [10] | Potency [6] | Potency [8] | Potency [9]

CCC(=O)N[C@@H]1CCc2cccc(OC)c2C1
active: Potency [1] 12.6 µM
inactive: Potency [2] > 46 µM | Potency [3] > 46 µM | Potency [4] | Potency [5] | Potency [6] | Potency [7] | Potency [8] | Potency [9]

OCc1cc([C@@H](O)CNCCCCCCOCCCCc2ccccc2)ccc1O
inactive: activity change, negative = inhibition [13] 9.46% | activity change, negative = inhibition [14] -1.3% | activity, negative = inhibition [15] -26.7% | Potency [2] > 46 µM | Potency [3] > 46 µM | Potency [4] | Potency [5] | Potency [7] | Potency [8] | Potency [9]

O=c1[nH]c2cc(Cl)ccc2c(O)c1-c1cccc(Oc2ccccc2)c1
inactive: Potency [2] > 46 µM | Potency [3] > 46 µM | Potency [4] | Potency [6] | Potency [7] | Potency [8] | Potency [9]
active: Potency [1] 2.51 µM | Potency [16] 6.31 µM

Fc1ccc([C@H]2CCNC[C@H]2COc2ccc3c(c2)OCO3)cc1
inactive: Potency [2] > 46 µM | Potency [3] > 46 µM | Potency [4] | Potency [10] | Potency [6] | Potency [7] | Potency [8] | Potency [9]
active: Potency [1] 3.16 µM

Cc1cccc(/C=C\c2ccccc2)n1
active: Potency [1] 631 nM and 398 nM | Potency [16] 0.794 µM | Potency [12] 0.501 µM
inactive and 3.98 µM (active): Potency [11]
inactive: activity change, negative = inhibition [13] -0.643% | activity change, negative = inhibition [14] -3.22% | Potency [2] > 46 µM | Potency [3] > 46 µM | Potency [4] | Potency [5] | outcome [17] | Potency [10] | outcome [18] | Potency [7] | Potency [8] | Potency [9]

O=C(c1c(O)c2ccc(Cl)cc2[nH]c1=O)C1CC1
inactive: Potency [2] > 46 µM | Potency [3] > 46 µM | Potency [4] | Potency [10] | Potency [6] | Potency [7] | Potency [8] | Potency [9]
active: Potency [1] 0.0794 µM

COc1ccc(CCCO[C@@H](Cn2ccnc2)c2ccc(OC)cc2)cc1
inactive: Potency [2] > 46 µM | Potency [3] > 46 µM | Potency [4] | Potency [8] | Potency [9]
active: Potency [1] 0.0158 µM

CCCCCCCCCCCCCCC[C@@H](O)[C@@H](N)CO
inactive: Potency [2] > 46 µM | Potency [3] > 46 µM | Potency [4] | Potency [5] | Potency [7] | Potency [8] | Potency [9]
active: Potency [1] 25.1 µM | Potency [16] 7.94 µM | Potency [6] 31.6 µM

CC(C)[C@@H]1C(=O)N(S(C)(=O)=O)[C@H]2CCN(C(=O)/C=C\CN3CCCCC3)[C@@H]12
inactive: Potency [1] | Potency [2] > 46 µM | Potency [3] > 46 µM | Potency [4] | Potency [5] | Potency [6] | Potency [7] | Potency [8] | Potency [9]

Cc1cccc([C@@H]2CN(C)CCc3c2cc(O)c(O)c3Cl)c1
inactive: Potency [1] | activity change, negative = inhibition [14] -15% | activity, negative = inhibition [15] 11.4% | Potency [2] > 46 µM | Potency [3] > 46 µM | Potency [5] | outcome [17] | Potency [19] | outcome [18] | Potency [7] | Potency [8] | Potency [9]
